Experimental data as given in PubChem BioAssay AID588692 (Broad Institute, 2011).
Out of some 360,000 compounds screened, about 830 (0.23%) were called active. Shown is part of a subset that was picked to be rich in actives. A number with no mark means an inactive call.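 Rule for the calls: active = mean luciferase reporter signal, scaled so untreated is 0 and the glycosylation-blocking control 100, at or above a set limit in every replicate; inconclusive = mean reaches the limit but not every replicate does; inactive = mean below the limit.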

Assay: increase of ERlucT glycosylation luciferase signal, primary screen, N-linked glycosylation inhibitor project, D54 ERlucT cells, luminescence, set 2 (AID 588692);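 note: luciferase carries N-glycosylation sites so blocking glycosylation raises the light; 0% = median of neutral control wells and 100% = median of 100 nM tunicamycin wells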
Settings: 24 h, at 12.5 µM, hits give high values, percent of 100 nM tunicamycin response

| Structure (SMILES) | reporter increase |
| --- | --- |
| COCCN(CCOC)S(=O)(=O)c1ccc(C(=O)Nc2nc3c(s2)CCc2ccccc2-3)cc1 | -0.048% |
| CSCCC(C(=O)NC1=NCCS1)N1C(=O)c2ccccc2C1=O (stereo not given) | -0.003% |
| Cc1ccccc1NC(=O)c1ccc(COc2ccc3c(C)cc(=O)oc3c2)cc1 | -2.09% |
| Cc1cc(C(=O)NC2CC(C)(C)Cc3c2cnn3-c2ccccc2)n[nH]1 (stereo not given) | -9.34% |
| COCOc1cccc(CN2CCC(C)(Oc3ccc(SC)cc3)C2)c1 (stereo not given) | -0.871% |
| CC(=O)NCC(=O)N(Cc1ccco1)C1(C(=O)NC2CCCC2)CCCCC1 | -0.741% |
| COc1cc(OC)cc(C(=O)NCCCn2ccnc2)c1 | -1.14% |
| Cn1cnnc1SCc1nnc(-c2ccccc2Br)o1 | 2.03% |
| CN1CCN(Cc2nc3c(c(=O)n(C)c(=O)n3C)n2Cc2cccc3ccccc23)CC1 | -0.438% |
| C=CCN1C(=O)c2ccc(C(=O)N3CCC(C(=O)OCC)CC3)cc2C1=O | 0.619% |
| C=CCn1c(SCc2c(C)noc2C)nc2sc3c(c2c1=O)CCC(C)C3 (stereo not given) | 27.8% (active) |
| Cc1ccc2nc(-c3ccncc3)cc(C(=O)Nc3ccncc3)c2c1 | 29.9% (active) |
| O=C(NCCN1CCOCC1)c1ccccc1N1C(=O)[C@@H]2Cc3c([nH]c4ccccc34)C(c3cccc(Cl)c3)N2C1=O (stereo not given in full) | 4.03% |
| CN(C)C(=O)N=NC(=O)N(C)C | 0.968% |
| Cc1cc(Cl)ccc1N1C(=O)CC(SCCC(=O)O)C1=O (stereo not given) | 1.84% |
| COc1cccc(C(NC(C)=O)c2nc(-c3ccccc3OC)cs2)c1 (stereo not given) | 62.8% (active) |
| Cc1ccc2nc(SCc3nnc(-c4ccccc4[N+](=O)[O-])o3)c(C#N)cc2c1 | 35.7% (active) |
| Cc1ccc(C(=O)Nc2ccc3c(c2)OCCO3)cc1S(=O)(=O)N1CCOCC1 | -2.07% |
| O=C(CNCc1ccco1)Nc1cc(S(=O)(=O)N2CCOCC2)ccc1N1CCCC1 | 2.55% |
| CCCNC(=O)C1(C)CCCN(C(=O)c2cccc(OC(C)=O)c2C)C1 (stereo not given) | -0.136% |

| Structure (SMILES) | reporter increase |
| --- | --- |
| CSc1ncnc2c1ncn2CCCNCc1ccco1 | -1.13% |
| CC(NCc1cccs1)C(=O)Nc1cc(Cl)cc(Cl)c1 (stereo not given) | 0.0655% |
| O=[N+]([O-])c1cc(S(=O)(=O)Nc2cccc(Cl)c2)ccc1N=Nc1c(O)[nH]c2ccccc12 | -5.47% |
| O=C(NCN1CCN(CCO)CC1)c1cnccn1 | 1.41% |
| O=C(COc1ccc(Cl)cc1)Nc1ccc2oc(=O)ccc2c1 | -2% |
| CCN(CC(=O)Nc1c(F)cccc1F)C(=O)C1CCC1 | 0.369% |
| COCCNC(=O)CN1C(=O)CSc2ncccc21 | 3.24% |
| O=C(Nc1cccc(Cc2ccccc2)c1)Nc1ccc2nc([C@@H]3O[C@H](CO)[C@@H](O)[C@H](O)[C@H]3O)[nH]c2c1 | 0.008% |
| CCn1c(SCC(=O)NC2CC2)nnc1-c1ccccc1OC | 1.11% |
| COCCCNC(=O)c1cccc2c(-c3ccc(O)c(OC)c3)coc12 | 31.5% (active) |
| CS(=O)(=O)N(CC(O)Cn1c2ccccc2c2ccccc21)c1cccc2ccccc12 (stereo not given) | -2.21% |
| Cc1ccc(F)c(S(=O)(=O)NC(=O)C2(C)CCN2C(=O)CCc2cccs2)c1 (stereo not given) | 2.26% |
| COc1ccc(-c2c(C#N)cnc(C)c2C)c(O)c1OC | 1.16% |
| COc1ccc(CNC(=O)C[C@H]2C[C@H](C(=O)N3CCOCC3)[C@@]3(C)c4[nH]c5cc(CCC(=O)N(C)C)ccc5c4CCN3C2=O)cc1OC | 1.84% |
| CNC(=O)C(NC(=O)c1ccccc1)=C(C)C | -0.912% |
| CC1(C)O[C@@H]2[C@H](O1)[C@@H](COS(=O)(=O)O)O[C@H]2n1ccc(=O)[nH]c1=O | 2.9% |
| COc1ccc(C2=Nn3c(nnc3-c3ccccc3OC)SC2)cc1OC1CCCC1 | 33.9% (active) |
| O=C(CCN1C(=O)C2CCCCC2C1=O)Nc1ccc(OC(F)F)cc1 (stereo not given) | 0.177% |
| CN(C)c1ccc(S(=O)(=O)NCC(=O)NCC2CCCCC2)cc1[N+](=O)[O-] | -0.935% |
| O=C(O[C@H]1[C@H](Cc2ccccc2)NS(=O)(=O)[C@H]2C[C@@H]3C=C[C@]12O3)c1ccc([N+](=O)[O-])cc1 | 2.96% |

| Structure (SMILES) | reporter increase |
| --- | --- |
| CN(NC(=O)C1CC(=O)N(c2ccccc2)C1)C1=NS(=O)(=O)c2ccccc21 (stereo not given) | 1.73% |
| Cn1cnc2c1c(=O)n(Cc1ccccc1C#N)c(=O)n2C | 1.69% |
| Cn1ccc(=Nc2ccc(NC(=O)c3ccc(N=c4ccn(C)c5ccc([N+](=O)[O-])cc45)cc3)cc2)cc1 | 32.9% (active) |
| COc1ccc(-c2ccc(CN3C(CC(C)C)C(=O)N(Cc4cn(CC5CCCCC5)nn4)CCS3(=O)=O)cc2)cn1 (stereo not given) | 4.1% |
| COc1ccc([C@@H]2[C@@H]3C(=O)N(C(C)(C)C)C(=O)[C@@H]3[C@]3(Cc4ccccc4)C(=O)N(c4cccc(Br)c4)C(=O)N23)cc1 | 36.7% (active) |
| O=C(COC(=O)Cn1cnc2ccccc2c1=O)NCc1ccccc1Cl | 0.775% |
| COc1cccc(C(NC(C)=O)c2nc(-c3cnc4ccccc4c3)cs2)c1 (stereo not given) | 1.72% |
| Cc1ccc(C(=O)Nc2ccc(NC(=O)c3cccs3)cc2)c(C)c1 | 47.6% (active) |
| CCOC(=O)[C@H]1[C@H]2COc3ccc(OC)cc3[C@@H]2N2C(=O)c3ccc(F)cc3NC(=O)[C@@]12C | 7.58% |
| CN(CC1CCCO1)S(=O)(=O)c1ccc(C(=O)Nc2ccc([N+](=O)[O-])cc2)cc1 (stereo not given) | -5.35% |
| Cc1cccc(S(=O)(=O)N2CN(CC3CCCO3)c3nc4ccccc4nc32)c1 (stereo not given) | 0.557% |
| O=C1C2C3C=CC(C3)C2C(=O)N1c1ccc(S(=O)(=O)Nc2nccs2)cc1 (stereo not given) | -0.133% |
| C=CCn1c(SCC(=O)NCCCO)nc2sc3c(c2c1=O)CCC3 | 0.299% |
| COc1cc(C(=S)N2CCOCC2)cc(OC)c1OC(=O)c1cc([N+](=O)[O-])c(C)c([N+](=O)[O-])c1 | 1.27% |
| Cc1cccc(C(=O)Nc2ccc(C(=O)/C=C/c3cccs3)cc2)c1 | -1.77% |
| O=C(NCCCn1ccnc1)c1cc(-c2ccccc2)on1 | 86.5% (active) |
| Cc1sc2c(c1C)c(=O)n(-c1ccccc1)c1nncn21 | 3.73% |
| Cn1c(=O)[nH]c2c(c(C(=O)O)nn2C)c1=O | -0.816% |
| CCc1ccccc1NC(=O)Cc1cn(C)c2ccccc12 | 0.183% |
| O=C(/C=C/c1ccc(Cl)cc1)N1CCN(c2ccccc2[N+](=O)[O-])CC1 | 0.213% |
